The full data set covers some 8,800 targets. This sample favours those with a hit. About 0.5% of all pairs of compound and target were hits. A number with no mark means an inactive call.

Chain of UniProt Q01813 (Q01813 whole entry, looked up): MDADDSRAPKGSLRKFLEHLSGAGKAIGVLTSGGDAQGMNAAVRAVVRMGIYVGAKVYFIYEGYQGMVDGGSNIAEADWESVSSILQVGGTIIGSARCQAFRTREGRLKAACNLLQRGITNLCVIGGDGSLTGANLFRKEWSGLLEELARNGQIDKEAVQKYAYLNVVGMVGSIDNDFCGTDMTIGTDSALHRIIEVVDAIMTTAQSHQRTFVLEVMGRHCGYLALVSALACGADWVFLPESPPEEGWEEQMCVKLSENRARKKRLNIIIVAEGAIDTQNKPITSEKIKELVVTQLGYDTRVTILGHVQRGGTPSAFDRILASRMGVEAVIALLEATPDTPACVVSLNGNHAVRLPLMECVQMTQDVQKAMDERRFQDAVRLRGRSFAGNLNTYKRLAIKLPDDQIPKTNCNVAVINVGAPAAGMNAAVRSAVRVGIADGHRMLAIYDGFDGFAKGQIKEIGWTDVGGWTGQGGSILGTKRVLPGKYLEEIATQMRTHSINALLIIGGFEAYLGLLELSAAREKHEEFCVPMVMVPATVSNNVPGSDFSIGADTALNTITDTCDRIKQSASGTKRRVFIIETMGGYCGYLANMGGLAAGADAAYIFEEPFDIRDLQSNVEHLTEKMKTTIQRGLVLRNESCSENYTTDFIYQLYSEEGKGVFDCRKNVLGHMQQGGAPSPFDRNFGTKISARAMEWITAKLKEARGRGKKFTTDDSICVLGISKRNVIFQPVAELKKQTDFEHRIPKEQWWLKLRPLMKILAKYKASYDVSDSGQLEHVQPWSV
Chain of UniProt Q10713 (Q10713 whole entry, looked up): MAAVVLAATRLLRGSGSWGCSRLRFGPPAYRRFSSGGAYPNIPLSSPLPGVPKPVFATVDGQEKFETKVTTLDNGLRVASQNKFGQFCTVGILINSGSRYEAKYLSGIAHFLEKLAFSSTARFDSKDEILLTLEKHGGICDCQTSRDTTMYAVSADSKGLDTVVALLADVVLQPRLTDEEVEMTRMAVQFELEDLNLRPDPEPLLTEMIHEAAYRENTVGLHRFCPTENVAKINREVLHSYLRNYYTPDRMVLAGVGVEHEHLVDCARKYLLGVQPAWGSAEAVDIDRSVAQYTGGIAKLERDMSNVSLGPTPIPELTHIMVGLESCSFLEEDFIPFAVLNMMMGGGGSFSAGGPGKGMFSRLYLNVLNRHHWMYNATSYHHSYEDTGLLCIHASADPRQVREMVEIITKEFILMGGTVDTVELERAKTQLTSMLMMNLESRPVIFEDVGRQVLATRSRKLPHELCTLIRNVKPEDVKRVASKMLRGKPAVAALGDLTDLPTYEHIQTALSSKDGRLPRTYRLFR
Chain of UniProt Q99541 (Q99541 whole entry, looked up): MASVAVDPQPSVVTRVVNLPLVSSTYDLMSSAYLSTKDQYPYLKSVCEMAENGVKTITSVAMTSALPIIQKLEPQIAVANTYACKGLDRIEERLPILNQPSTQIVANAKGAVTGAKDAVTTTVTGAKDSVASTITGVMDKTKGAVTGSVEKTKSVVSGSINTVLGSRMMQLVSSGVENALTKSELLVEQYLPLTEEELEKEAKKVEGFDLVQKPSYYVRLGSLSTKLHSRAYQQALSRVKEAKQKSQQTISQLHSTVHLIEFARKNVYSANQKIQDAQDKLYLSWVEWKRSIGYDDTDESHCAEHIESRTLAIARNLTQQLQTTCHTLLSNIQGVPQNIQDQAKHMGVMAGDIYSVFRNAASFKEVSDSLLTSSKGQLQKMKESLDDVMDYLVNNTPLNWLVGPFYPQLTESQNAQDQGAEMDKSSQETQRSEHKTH
Chain of UniProt Q15054 (Q15054 whole entry, looked up): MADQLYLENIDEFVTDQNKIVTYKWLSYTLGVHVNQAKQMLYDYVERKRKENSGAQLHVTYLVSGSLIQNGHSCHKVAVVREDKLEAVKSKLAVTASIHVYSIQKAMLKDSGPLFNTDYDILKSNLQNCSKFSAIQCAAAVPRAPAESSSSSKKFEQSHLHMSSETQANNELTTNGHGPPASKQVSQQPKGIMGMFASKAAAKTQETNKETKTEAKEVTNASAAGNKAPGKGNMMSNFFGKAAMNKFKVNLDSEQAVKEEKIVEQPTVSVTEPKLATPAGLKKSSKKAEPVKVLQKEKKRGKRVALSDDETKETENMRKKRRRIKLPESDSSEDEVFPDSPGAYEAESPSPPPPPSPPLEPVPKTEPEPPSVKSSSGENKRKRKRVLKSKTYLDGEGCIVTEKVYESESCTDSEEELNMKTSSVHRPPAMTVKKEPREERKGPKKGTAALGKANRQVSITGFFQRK
Chain of UniProt Q96C36 (Q96C36 whole entry, looked up): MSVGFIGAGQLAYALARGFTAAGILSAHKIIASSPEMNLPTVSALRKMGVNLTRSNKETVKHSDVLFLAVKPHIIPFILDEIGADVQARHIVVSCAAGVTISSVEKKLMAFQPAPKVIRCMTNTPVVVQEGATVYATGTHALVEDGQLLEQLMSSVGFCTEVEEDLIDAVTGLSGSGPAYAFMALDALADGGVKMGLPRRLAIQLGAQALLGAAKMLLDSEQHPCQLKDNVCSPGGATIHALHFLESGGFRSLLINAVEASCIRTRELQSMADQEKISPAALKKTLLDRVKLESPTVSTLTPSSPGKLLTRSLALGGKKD
Chain of UniProt O75569 (O75569 whole entry, looked up): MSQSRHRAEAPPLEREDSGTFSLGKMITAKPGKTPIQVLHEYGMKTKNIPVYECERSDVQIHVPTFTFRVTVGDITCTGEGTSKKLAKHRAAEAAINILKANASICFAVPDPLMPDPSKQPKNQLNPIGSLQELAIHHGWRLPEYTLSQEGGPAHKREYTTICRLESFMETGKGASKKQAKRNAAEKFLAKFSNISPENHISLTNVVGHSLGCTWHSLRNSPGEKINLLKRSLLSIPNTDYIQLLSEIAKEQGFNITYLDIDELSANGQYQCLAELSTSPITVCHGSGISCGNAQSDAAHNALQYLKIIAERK
Chain of UniProt P18031 (P18031 whole entry, looked up): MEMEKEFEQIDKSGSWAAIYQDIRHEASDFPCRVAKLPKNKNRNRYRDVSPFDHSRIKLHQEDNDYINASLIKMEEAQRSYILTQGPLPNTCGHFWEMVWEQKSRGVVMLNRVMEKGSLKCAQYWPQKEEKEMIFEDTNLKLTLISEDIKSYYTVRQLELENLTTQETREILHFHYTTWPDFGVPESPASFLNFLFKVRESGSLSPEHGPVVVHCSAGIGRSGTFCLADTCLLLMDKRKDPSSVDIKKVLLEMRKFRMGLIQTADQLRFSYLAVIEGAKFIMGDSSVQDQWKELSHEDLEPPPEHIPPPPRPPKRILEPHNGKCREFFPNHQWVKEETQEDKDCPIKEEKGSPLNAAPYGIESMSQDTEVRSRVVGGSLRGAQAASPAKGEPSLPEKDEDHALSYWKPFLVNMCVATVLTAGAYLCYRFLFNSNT
Chain of UniProt P17706 (P17706 whole entry, looked up): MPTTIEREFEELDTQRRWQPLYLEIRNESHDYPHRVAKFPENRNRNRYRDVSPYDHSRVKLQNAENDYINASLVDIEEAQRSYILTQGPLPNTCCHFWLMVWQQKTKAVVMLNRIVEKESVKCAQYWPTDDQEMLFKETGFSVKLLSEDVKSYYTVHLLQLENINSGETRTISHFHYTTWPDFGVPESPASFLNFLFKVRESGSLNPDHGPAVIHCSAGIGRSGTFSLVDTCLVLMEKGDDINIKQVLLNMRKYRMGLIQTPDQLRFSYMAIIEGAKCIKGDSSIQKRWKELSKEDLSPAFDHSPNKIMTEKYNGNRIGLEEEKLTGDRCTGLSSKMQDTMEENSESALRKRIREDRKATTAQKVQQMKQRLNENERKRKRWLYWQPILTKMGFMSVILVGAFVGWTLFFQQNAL
Chain of UniProt Q8IZ21 (Q8IZ21 whole entry, looked up): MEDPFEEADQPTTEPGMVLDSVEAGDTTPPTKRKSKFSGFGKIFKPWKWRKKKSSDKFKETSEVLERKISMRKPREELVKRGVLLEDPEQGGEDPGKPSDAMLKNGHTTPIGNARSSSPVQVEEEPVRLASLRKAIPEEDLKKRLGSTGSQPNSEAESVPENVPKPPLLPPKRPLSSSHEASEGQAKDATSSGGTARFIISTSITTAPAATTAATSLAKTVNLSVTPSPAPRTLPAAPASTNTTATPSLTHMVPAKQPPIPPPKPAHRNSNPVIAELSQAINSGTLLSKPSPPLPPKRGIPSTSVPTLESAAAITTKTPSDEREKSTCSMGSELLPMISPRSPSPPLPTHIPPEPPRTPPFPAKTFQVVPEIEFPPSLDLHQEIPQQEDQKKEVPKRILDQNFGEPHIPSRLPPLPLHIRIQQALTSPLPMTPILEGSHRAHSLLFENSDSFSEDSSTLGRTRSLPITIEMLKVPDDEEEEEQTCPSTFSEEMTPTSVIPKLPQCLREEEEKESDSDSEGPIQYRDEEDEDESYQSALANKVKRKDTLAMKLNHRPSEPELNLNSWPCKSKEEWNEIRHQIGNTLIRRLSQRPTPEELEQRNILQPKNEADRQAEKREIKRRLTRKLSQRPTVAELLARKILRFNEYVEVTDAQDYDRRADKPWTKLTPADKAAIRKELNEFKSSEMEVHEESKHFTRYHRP
Chain of UniProt P14314 (P14314 whole entry, looked up): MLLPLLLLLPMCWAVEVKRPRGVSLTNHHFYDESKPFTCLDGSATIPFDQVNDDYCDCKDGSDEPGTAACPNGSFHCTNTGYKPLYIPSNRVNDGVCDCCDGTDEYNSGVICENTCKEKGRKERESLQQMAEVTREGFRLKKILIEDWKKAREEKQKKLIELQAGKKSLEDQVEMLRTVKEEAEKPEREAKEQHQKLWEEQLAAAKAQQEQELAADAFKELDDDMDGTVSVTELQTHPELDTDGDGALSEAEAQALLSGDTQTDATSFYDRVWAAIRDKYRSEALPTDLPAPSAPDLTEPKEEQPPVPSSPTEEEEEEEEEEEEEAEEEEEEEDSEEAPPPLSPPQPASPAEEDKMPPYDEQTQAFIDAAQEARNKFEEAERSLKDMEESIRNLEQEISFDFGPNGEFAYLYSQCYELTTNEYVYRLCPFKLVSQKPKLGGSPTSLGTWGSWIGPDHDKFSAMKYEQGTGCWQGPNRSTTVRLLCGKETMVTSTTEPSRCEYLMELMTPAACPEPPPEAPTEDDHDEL

Compound in the first assay: CNC(=O)C1=CC=CC=C1NC2=NC(=NC=C2Cl)NC3=C(C=C(C=C3)N4CCOCC4)OC
Kind of assay: log2 fold change, soluble protein after heating vs DMSO (PISA); higher = thermal stabilisation; K562 lysate, 10 uM; active = over 0.2 and 3.5 SD of the protein, either way, in both replicates (recomputed). Summed up: (§1)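 A 30 min treatment with 10 μM compound was applied to crude K562 extract at 1 mg/mL protein in PBS pH 7.4 with 1 mM MgCl2. Heating for 3 min spanned 48°C-58°C, after which aliquots were pooled, adjusted to 0.5% NP-40 at 4°C and spun at 21,000xg for 90 min. TMTpro 16plex LC-MS/MS of the supernatant, with channel sums equalised, gave values recorded as log-two fold change in thermal stability against solvent controls, from duplicates.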
For the target PDCD10 (UniProt Q9BUL8), the log2 fold change is 0.013.
PGPEP1 (UniProt Q9NXJ5): the log2 fold change was 0.012.
With PRIM1 (UniProt P49642), the log2 fold change was 0.023.
The same measure, in the same setting: the same measure for PPP1R8 (UniProt Q12972): -0.025.
PELO (UniProt Q9BRX2): the log2 fold change was 0.026.
As to PDCD6IP isoform 2 (UniProt Q8WUM4), the log2 fold change is -0.005.
The same measure, in the same setting: the same measure for PTGES2 (UniProt Q9H7Z7): 0.122; for PYURF (UniProt Q96I23): 0.073; for PMPCA (UniProt Q10713): -0.045.
The same measure, in the same setting: under POLA1 (UniProt P09884) stands 0.037; under PHKG2 (UniProt P15735), 0.268.
For PRKACB isoform 2 (UniProt P22694), the log2 fold change was 0.011.
Take POLB (UniProt P06746): the log2 fold change is -0.062.
For the target PTPN1 (UniProt P18031), the log2 fold change was 0.018.
For PRPH isoform 2 (UniProt P41219), the log2 fold change is -0.049.
On the same count and under the same terms, the same measure for PKN1 isoform 2 (UniProt Q16512): -0.001.
Same read-out and setting: under PPP4R2 (UniProt Q9NY27) stands 0.018; under PEF1 (UniProt Q9UBV8), 0.029.
For the target PXMP4 (UniProt Q9Y6I8), the log2 fold change is 0.012.
Same read-out and setting: under POLR3E (UniProt Q9NVU0) stands 0.009; under PRKRA (UniProt O75569), 0.028; under PTK2 (UniProt Q05397), 0.54 (active).
For PLIN2 (UniProt Q99541), the log2 fold change was -0.014.
On the same count and under the same terms, under PHACTR4 isoform 2 (UniProt Q8IZ21) stands -0.024.
PTGR2 (UniProt Q8N8N7): the log2 fold change is 0.02.
The same measure, in the same setting: under PRMT5 (UniProt O14744) stands 0.008.
As for PCYT1B (UniProt Q9Y5K3), the log2 fold change is 0.033.
Still for that read-out and setting: under POC5 (UniProt Q8NA72) stands 0.054.
Turning to PFKP (UniProt Q01813), the log2 fold change is 0.029.
For PDF (UniProt Q9HBH1), the log2 fold change is 0.083.
The same measure, in the same setting: under PYCR2 (UniProt Q96C36) stands 0.004.
The same measure, in the same setting: the same measure for PDE2A (UniProt O00408): 0.044; for PRKACA (UniProt P17612): 0.034.
Consider PTPN2 (UniProt P17706), for which the log2 fold change was 0.049.
In the case of PPFIA2 (UniProt O75334), the log2 fold change was 0.022.
Take PTP4A1 (UniProt Q93096): the log2 fold change is 0.023.
The same measure, in the same setting: the same measure for PDXDC1 (UniProt Q6P996): -0.007; for PRKCSH isoform 2 (UniProt P14314): -0.078; for POLD3 (UniProt Q15054): 0.099.

Compound in the next assay: CNC(=O)c1ccc(Nc2ncc(C(F)(F)F)c(NCc3nccnc3N(C)S(C)(=O)=O)n2)cc1 [defactinib]
Described as above. Summed up: as §1
PDCD10 (UniProt Q9BUL8): the log2 fold change is 0.029.
In the case of PGPEP1 (UniProt Q9NXJ5), the log2 fold change is -0.032.
For the target PRIM1 (UniProt P49642), the log2 fold change was -0.012.
PPP1R8 (UniProt Q12972): the log2 fold change is -0.003.
The same measure, in the same setting: the same measure for PELO (UniProt Q9BRX2): -0.022; for PDCD6IP isoform 2 (UniProt Q8WUM4): -0.022.
Take PTGES2 (UniProt Q9H7Z7): the log2 fold change was -0.075.
Same read-out and setting: the same measure for PYURF (UniProt Q96I23): 0.181.
Regarding PMPCA (UniProt Q10713), the log2 fold change was 0.004.
On the same count and under the same terms, the same measure for POLA1 (UniProt P09884): 0.016.
Still for that read-out and setting: under PHKG2 (UniProt P15735) stands 0.001; under PRKACB isoform 2 (UniProt P22694), 0.117.
The same measure, in the same setting: under POLB (UniProt P06746) stands 0.028.
On to PTPN1 (UniProt P18031), for which the log2 fold change is 0.015.
The same measure, in the same setting: under PRPH isoform 2 (UniProt P41219) stands -0.081; under PKN1 isoform 2 (UniProt Q16512), -0.079; under PPP4R2 (UniProt Q9NY27), 0.015.
With PEF1 (UniProt Q9UBV8), the log2 fold change was 0.087.
Same read-out and setting: the same measure for PXMP4 (UniProt Q9Y6I8): -0.028.
Take POLR3E (UniProt Q9NVU0): the log2 fold change is 0.02.
For PRKRA (UniProt O75569), the log2 fold change was 0.02.
In the case of PTK2 (UniProt Q05397), the log2 fold change is 0.518 (active).
The same measure, in the same setting: the same measure for PLIN2 (UniProt Q99541): 0.049.
PHACTR4 isoform 2 (UniProt Q8IZ21): the log2 fold change was 0.012.
On to PTGR2 (UniProt Q8N8N7), for which the log2 fold change was 0.018.
As for PRMT5 (UniProt O14744), the log2 fold change is -0.019.
On the same count and under the same terms, the same measure for PCYT1B (UniProt Q9Y5K3): 0.01; for POC5 (UniProt Q8NA72): 0.154; for PFKP (UniProt Q01813): -0.009.
With PDF (UniProt Q9HBH1), the log2 fold change is 0.059.
The same measure, in the same setting: under PYCR2 (UniProt Q96C36) stands 0.001; under PDE2A (UniProt O00408), -0.24.
On the same count and under the same terms, under PRKACA (UniProt P17612) stands 0.177; under PTPN2 (UniProt P17706), -0.008.
As for PPFIA2 (UniProt O75334), the log2 fold change was -0.011.
PTP4A1 (UniProt Q93096): the log2 fold change is 0.033.
Still for that read-out and setting: the same measure for PDXDC1 (UniProt Q6P996): 0.034; for PRKCSH isoform 2 (UniProt P14314): -0.011.
Take POLD3 (UniProt Q15054): the log2 fold change is -0.033.
